Source: PubChem
The entries come from a sample that favours hits as a whole.
DT40 TDP1 no CPT – qHTS for Inhibitors of human tyrosyl-DNA phosphodiesterase 1 (TDP1): qHTS in cells in absence of CPT; DT40 Tdp1-/- hTDP1 cells, no CPT, ATP luminescence, 48 h; Potency, µM (titrated, usually from 46.2 µM), for the others: at the highest dose activity change, negative = growth inhibition, most hits filed as inhibitors; hit rate 15% among 420,000; AID 686978, 2013; further: potency means the concentration at half of the fitted maximal effect; nearly all actives have a fitted effect of over 55% in size
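Compound effects on proliferation are scored in DT40 Tdp1-/-;hTDP1 cells in the absence of CPT. ATP levels (CellTiter-Glo luminescence) are recorded after a ≥48 hr, 37 °C incubation.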
HT1080-NT tox – kills 2HG-producing HT-1080-NT fibrosarcoma cells | HT-1080-NT fibrosarcoma viability, CellTiter-Glo ATP luminescence, 48 h | Potency, µM (titrated, usually from 46.1 µM), without a hit: top-dose activity, negative = less viability, actives largely listed as cytotoxic | hit rate 1.6% among 360,000 | AID 686970;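 further: NT is the 2HG producing partner of a matched IDH1 knockdown line; potency means the concentration at half of the fitted maximal effect; 0% = DMSO-treated cells and -100% = media-only wells without cells; nearly all actives have a fitted effect of over 55% in size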
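Fibrosarcoma NT cells, 750 per well in 5% FBS RPMI, were exposed to compound for 48 hours. Viability: CellTiter-Glo luminescence.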
DT40 TDP1 CPT – growth inhibition of DT40 Tdp1-/-;hTDP1 cells with camptothecin (screen for TDP1 inhibitors); chicken DT40 Tdp1-/-;hTDP1 cells + 20 nM CPT, ATP luminescence, 48 h; Potency, µM (titrated, usually from 46.2 µM), without a hit: at the top dose activity change, negative = growth inhibition, most hits filed as inhibitors; hit rate 12% among 420,000; further: potency means the concentration at half of the fitted maximal effect; nearly all actives have a fitted effect of over 55% in size
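Chicken DT40 Tdp1-/- cells complemented with human TDP1, 400 cells/well, exposed to compounds plus 20 nM camptothecin for at least 48 h at 37 C; viability read as ATP content by CellTiter-Glo luminescence.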
HT1080 IDH1KD tx – kills HT-1080 cells with IDH1 knockdown; HT-1080 IDH1 knockdown viability, ATP luminescence, 48 h; Potency, µM (top dose mostly 46.1 µM), inactives show at the highest dose activity, negative = toxicity, most hits filed as cytotoxic; hit rate 2% among 360,000; AID 686971;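 further: potency means the concentration at half of the fitted maximal effect; 0% = DMSO wells and -100% = cell-free medium wells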
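After a 2 h attachment period, IDH1KD HT-1080 cells took pin-transferred compound for 48 h at 37 °C; ATP-based luminescence after 10 min room-temperature reagent incubation reported viability.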
IL1B secr inh – blocks inflammasome-driven IL-1 beta release | THP-1 LPS/ATP IL-1B secretion, AlphaLISA, 16 h; stronger effect = lower value | activity change, % at 57.5 µM | hit rate 4.7% among 360,000 | AID 743279; in the data active means activity change below about -50%; inconclusive means mostly about -30% to -49%
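Secreted IL-1B measured by AlphaLISA bead assay after 16 h compound exposure of THP-1 cells; compounds (final up to 57.5 uM) added 1 h before LPS (250 ng/mL) and ATP (1.25 mM) stimulation; lower signal means less secretion.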
ALOX12 inh – ALOX12 (human) lipoxygenase inhibition | Potency, µM (titrated, usually from 108 µM), for the others: at the highest dose activity change, negative = inhibition, hits mostly inhibitors | hit rate 1.1% among 580,000 | purified 12hLO, xylenol orange hydroperoxide absorbance | P18054; further: potency means the concentration at half of the fitted maximal effect
Target sequence (P18054 whole entry, looked up): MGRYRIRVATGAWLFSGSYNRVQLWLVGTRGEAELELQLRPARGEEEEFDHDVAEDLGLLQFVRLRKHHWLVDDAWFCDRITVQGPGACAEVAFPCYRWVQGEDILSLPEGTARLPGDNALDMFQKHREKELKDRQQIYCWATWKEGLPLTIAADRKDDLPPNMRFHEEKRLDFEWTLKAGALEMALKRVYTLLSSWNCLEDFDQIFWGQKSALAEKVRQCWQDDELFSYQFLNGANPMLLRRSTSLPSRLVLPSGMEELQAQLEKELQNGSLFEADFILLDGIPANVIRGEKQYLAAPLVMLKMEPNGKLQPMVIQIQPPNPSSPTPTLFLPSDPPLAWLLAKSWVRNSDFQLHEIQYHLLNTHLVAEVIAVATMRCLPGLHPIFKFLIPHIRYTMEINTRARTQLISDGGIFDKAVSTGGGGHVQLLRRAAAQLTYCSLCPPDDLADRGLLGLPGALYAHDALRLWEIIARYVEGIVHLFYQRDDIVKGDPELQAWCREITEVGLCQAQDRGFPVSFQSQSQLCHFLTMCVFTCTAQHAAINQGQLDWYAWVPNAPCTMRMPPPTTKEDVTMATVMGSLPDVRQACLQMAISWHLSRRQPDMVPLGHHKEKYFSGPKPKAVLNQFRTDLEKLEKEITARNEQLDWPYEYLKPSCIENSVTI
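Purified human 12hLO at 150 nM in 25 mM Hepes, 0.01% Triton X-100, pH 7.0, preincubated 15 min at room temperature with compound. Reaction started with 40 uM arachidonic acid, 30 min at room temperature. Hydroperoxide measured by Fe-xylenol orange, 573/405 nm absorbance ratio.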
* = called active by the depositor; ? = inconclusive; / = no result given; ! = not active in a repeat; [ ] = another dose, or the depositor's remark. Unless noted, the call rests on the fitted dose curve; in most records, active means well fitted curve in the direction sought with a large enough effect; inconclusive means small, poorly fitted or top-dose-only effect, or another doubt; inactive means no such curve, though single readings can be large; an effect the other way counts as inactive or inconclusive. Unless noted, on the % scale 0 is the no-effect control and ±100 the full control effect.

SMILES | DT40 TDP1 no CPT | HT1080-NT tox | DT40 TDP1 CPT | HT1080 IDH1KD tx | IL1B secr inh | ALOX12 inh
CCC1CCCCN1C(=O)Cn1c(=O)n(-c2cc(C)cc(C)c2)c(=O)c2sccc21 (stereo not drawn) | / | / | / | / | / | 5%
CCCCCCCCN1C(=O)[C@H](CC(=O)N2CCCCC2)C[C@@]2(C(=O)OC)CC(C)(C)CC=C12 | 6.5µM* | ? | 8.2µM* | ? | 8 | -6%
Cc1ccc2[nH]c3c(=O)n(CC(=O)NCCCN4CCN(c5ccc(F)cc5)CC4)ncc3c2c1 | 16µM*! | 6% | ? | 5% | ? | ?
Cc1ccc(SC[C@H](Cc2ccccc2)N2CCN(C)CCC2=O)cc1 | ? | -9% | ? | -6% | -24 | -2%
COc1cc(/C=N/NC(=O)c2ccccc2Cl)ccc1Oc1ccc([N+](=O)[O-])cn1 | ? | -23% | ? | -20% | 17 | -1%
O=C(Nc1nc2ccc3ccccc3c2s1)c1ccc(N2CCCCC2)c([N+](=O)[O-])c1 | ? | 26% | ? | 22% | -14 | -16%
COC(=O)c1c(-c2ccc(N(C)C)cc2)oc2c1C(OC)CCC2 (stereo not drawn) | 18µM* | -10% | ? | -25% | -10 | ?
O=S(=O)(Nc1nc2ccccc2nc1NCc1ccc(Cl)cc1)c1cccc2nsnc12 | / | / | / | / | / | 0%
CCC(C(=O)Nc1cc(C)nn1-c1nc(C)cc(C)n1)c1ccccc1 (stereo not drawn) | 18µM* | 0% | 26µM* | -28% | -11 | 0%[57.4 µM]
NC(=O)C1CCN(C2=C(NS(=O)(=O)c3ccc(Br)cc3)C(=O)c3ccccc3C2=O)CC1 | 18µM* | ? | 23µM* | ? | 41 | 27%
CC(C)C[C@H]1CNC(=O)C(=O)N1C[C@H]1CCCN1C[C@H](CC(C)C)N1C[C@H](Cc2ccccc2)N(CCc2ccccc2)C(=O)C1=O | 29µM* | 12% | 21µM* | 21% | 27 | ?
COc1ccc(CNC(=O)C2(CC3CC(c4ccccc4)=NO3)CCN(C(=O)C3(C)CC3)CC2)cc1 (stereo not drawn) | -22% | 0% | ? | 3% | -17 | -12%
C[C@@H]1C[C@H]2[C@@H]3CCC4=CC(=O)C=C[C@]4(C)[C@@]3(F)[C@@H](O)C[C@]2(C)[C@@]1(O)C(=O)COP(=O)(O)O | 3% | -1% | 3% | 25% | -19 | -12%
O=C1Cc2c(-c3ccccc3Oc3ccccc3)n[nH]c2CN1Cc1ccccc1 | / | / | / | / | / | 10%[176 µM]
CCOC(=O)C1(CCOc2ccccc2)CCN(Cc2cc(OC)c3c(c2)OCO3)CC1 | 12µM* | 18µM* | 21µM* | 18µM* | -61* | -1%
O=C1/C(=C/c2ccco2)SC(=S)N1C1CCS(=O)(=O)C1 (stereo not drawn) | 16µM* | -26% | 15µM* | -22% | -9 | ?
Cc1[nH]c2ccccc2c1SCc1nnc(SCc2ccc(Cl)cc2)n1C | ? | ? | ? | ? | / | 0%
COC(=O)c1ccc2c(c1)C(C)(C)C(/C=C/c1ccccc1O)=[N+]2C | 3.2µM* | 4.5µM* | 3.2µM* | 3.5µM* | -100* | ?
C(=N\n1cnnc1)/c1nc2ccccc2[nH]1 | -26% | -7% | -2% | -6% | 23 | 6%
O=S(=O)(Nc1ccc(F)cc1Cl)c1ccc(-c2cnc(C3CC3)o2)cc1 | 0.73µM* | 1.2µM* | 0.65µM* | ? | 40 | 11%
Cc1ccc(S(=O)(=O)Nc2ccc(S(=O)(=O)N3CCOCC3)cc2)cc1 | -3% | -10% | -8% | 0% | 0 | 126%
CCOC(=O)C1CCCN(C(=O)c2cccc(S(=O)(=O)N(Cc3ccccc3)c3ccccc3OC)c2)C1 (stereo not drawn) | 16µM* | -6% | 23µM* | 4% | -15 | 10%
